Test results published in PubChem BioAssay (NCI).
About 79,000 compounds went through this panel and 15% of them were active in at least one assay; those are over-represented in the sample as a whole. No stated cut-off is given here; in the data, active means growth inhibition above about 70%; inactive means the rest.

Key:
[1] = NCI Yeast Anticancer Drug Screen. Data for the rad50 strain (AID 155);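 further: 0% = growth of vehicle-only cultures of the same strain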; settings: S. cerevisiae rad50 strain growth inhibition; at 50.0 µM; active compounds read high
Outline: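 Vehicle-treated cultures provide the reference for the growth inhibition reported for compound-exposed, repair-deficient yeast.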

[2] = NCI Yeast Anticancer Drug Screen. Data for the mec2-1 strain (AID 157); settings: S. cerevisiae mec2-1 strain, at 50.0 µM, active compounds read high
Outline: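 Strain: mec2-1 (DNA repair/cell cycle alteration). Compound exposure, then growth measured; inhibition expressed relative to vehicle.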

[3] = NCI Yeast Anticancer Drug Screen. Data for the sgs1 mgt1 strain (AID 161);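 further: 0% = growth of cultures given vehicle only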; settings: S. cerevisiae sgs1 mgt1 strain, at 50.0 µM, active compounds read high
Outline: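 Test agents were incubated with a DNA-repair-mutant yeast strain. Growth was then read and compared against vehicle-treated controls.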

[4] = NCI Yeast Anticancer Drug Screen. Data for the cln2 rad14 strain (AID 165);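 further: 0% = growth equal to vehicle treated cultures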; settings: S. cerevisiae cln2 rad14 strain, at 50.0 µM, active compounds read high
Outline: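 Compounds are applied to the cln2 rad14 yeast strain, and growth is then compared with that of vehicle-treated cultures to give inhibition.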

[5] = NCI Yeast Anticancer Drug Screen. Data for the bub3 strain (AID 167); settings: S. cerevisiae bub3 mutant strain, at 50.0 µM, active compounds read high
Outline: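 Mutant yeast screening strain plus compound; vehicle-treated cultures serve as the 0% inhibition reference.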

[6] = NCI Yeast Anticancer Drug Screen. Data for the mlh1 rad18 strain (AID 175); settings: S. cerevisiae mlh1 rad18 strain growth inhibition; at 50.0 µM; active compounds read high
Outline: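 Read-out is yeast growth inhibition, calculated against vehicle-only controls. The compound was applied to a strain engineered with DNA damage repair alterations.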

Measured: growth inhibition

CCc1cc(CC)n2cnnc2n1
inactive: [1] 16.7% | [2] -3.75% | [3] -9% | [4] -29.6% | [5] 7.2% | [6] -8.5%

CCOC(=O)C1/C(=C\O)C(=O)c2cc(OC)c(OC)cc2C1c1ccc(OC)c(OC)c1 (stereo unspecified)
inactive: [1] -0.5% | [2] 0.9% | [3] 20.6% | [4] 8.35% | [5] -5.95% | [6] 21.9%

COc1ccc(C(CCOS(=O)(=O)c2ccc(Br)cc2)(c2ccc(OC)cc2)c2ccc(OC)cc2)cc1
inactive: [1] 0.9% | [2] 12.8% | [3] -13.1% | [4] -23.6% | [5] 0% | [6] 15.6%

CC1=C(C(=O)NNC(=O)CC#N)CC(C(=O)NNC(=O)CC#N)=C(C)N1
inactive: [1] -27.7% | [2] -43.8% | [3] -20.8% | [4] -24.6% | [5] -27.4% | [6] -0.05%

COC(=O)c1cc(-c2ccccc2)c2c(=O)n(-c3ccccc3)[nH]c2n1
inactive: [1] 13.7% | [2] 7.35% | [3] 20.5% | [4] -10.3% | [5] -4.55% | [6] 4.85%

CCOC(=O)c1cnc2c(ccc3ncccc32)c1OCC
inactive: [1] -12.2% | [2] -23.1% | [3] 7.8% | [4] 17.2% | [5] 10.8% | [6] 12.1%

Cc1cccc(Cl)c1NC(=O)Nc1ccc(C#N)cc1
inactive: [1] 15.4% | [2] -10.6% | [3] 17.9% | [4] 5.35% | [5] -3.45% | [6] -1%

Cc1ccc(NC(=O)c2ccccc2)cc1
inactive: [1] 3.75% | [2] 4.7% | [3] -2.55% | [4] -16% | [5] 2.05% | [6] -0.3%

Cc1ccc(S(=O)(=O)OCC2(COS(=O)(=O)c3ccc(C)cc3)CCC2)cc1
inactive: [1] -7.8% | [2] -7.75% | [3] 0.25% | [4] -8.95% | [5] 16% | [6] -15%

O=c1[nH]nnc2ccccc12
inactive: [1] 2.85% | [2] 4.8% | [3] 1.85% | [4] 4.55% | [5] 17.9% | [6] -0.55%

c1ccc(C2CN3CCSC3=N2)cc1 (stereo unspecified)
inactive: [1] -30.4% | [2] -34.8% | [3] -19.1% | [4] 5.5% | [5] -12.2% | [6] -16.9%

C=CCOC1OC(CO)C(O)C(O)C1O (stereo unspecified)
inactive: [1] 9.8% | [2] 38% | [3] 29.2% | [4] 11.5% | [5] 7.3% | [6] 9.35%

O=C1NC(N2CCCCC2)=N/C1=C\c1ccc(Cl)cc1
inactive: [1] -7.5% | [2] -7% | [3] 2.4% | [4] 7.55% | [5] -12.3% | [6] -38.5%

CC(C)(C)[C@@H]1NC(=O)CN1C(=O)OCc1ccccc1
inactive: [1] -22.1% | [2] -35.2% | [3] -51.9% | [4] -17.1% | [5] 26.9% | [6] -11.1%

CCCCC1SCC(=O)N1c1nncs1 (stereo unspecified)
inactive: [1] 6.35% | [2] 24% | [3] 5.4% | [4] -3.8% | [5] 16.7% | [6] -3.2%

Cc1cc(N(CCC#N)CCC#N)ccc1/C=C1\N=C(c2cc([N+](=O)[O-])ccc2Cl)N(c2cccc(Cl)c2)C1=O
inactive: [1] -19.4% | [2] -20.2% | [3] -23.9% | [4] -7.6% | [5] -6.05% | [6] -29.2%

NC(=S)n1nc(-c2ccccc2)c(N=Nc2cccc([N+](=O)[O-])c2)c1-c1ccccc1
inactive: [1] 32.9% | [2] 7.5% | [3] 31.1% | [4] 19.6% | [5] 0.1% | [6] 10.8%

CC1(C)CC(=O)C2(C)C(C1O)C2C1C2C(O)C(C)(C)CC(=O)C21C (stereo unspecified)
inactive: [1] -11.2% | [2] 3.25% | [3] -5.3% | [4] -6.75% | [5] 8.2% | [6] -16.1%

CSc1cc(=O)n(C2OC(CO)C(O)C2O)c(=O)[nH]1 (stereo unspecified)
inactive: [1] 9.05% | [2] -5.35% | [3] 17.6% | [4] -14.9% | [5] 10.1% | [6] 25.7%

CCCCCCCCCCCCCCCC/C=C\CCCCCCCCCCCCCCCCC
inactive: [1] -7.8% | [2] -18.1% | [3] -0.85% | [4] 17.3% | [5] 2.25% | [6] -13.1%

NC(=O)c1ccc(S(=O)(=NS(=O)(=O)c2ccccc2)c2ccc(C(N)=O)cc2)cc1
inactive: [1] 4.2% | [2] -8.4% | [3] -11.8% | [4] -62.8% | [5] -25.6% | [6] -1.6%
